Results with a measured potency or affinity are listed apart. The source made the active and inactive calls. How the calls were made is not given here.

Experimental findings from PubChem BioAssay AID540296 (Southern Research Specialized Biocontainment Screening …, 2011) are described below.

A short description of this test: MDCK cell cytotoxicity, dose response, cytotoxicity control (AID 540296).

As for `CN(C)c1cccc2c(C=C(C#N)C#N)ccc(N(C)C)c12`, the call was inactive. The entry for `Cc1ccc(N2C(=O)C(CC(=O)Nc3cccc(F)c3)N(C3CC3)C2=O)cc1` (configuration not stated) is “inactive”.
